# PubChem BioAssay (NCI)
# Compounds without any hit were thinned out: in the full panel of roughly 83,000, 20% have a hit.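 Interpretation: 100, growth as untreated; towards 0, rising growth inhibition; 0, no net growth; 0 to -100, cell death. Compounds scoring below 10 were considered active.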 A number with no mark means an inactive call. Calls of active or inactive are those of the source.
# Experiments:
# Experiment in all cases: NCI-60 one-dose screen, 48 h (100 = growth as untreated, 0 = no growth, -100 = all killed)
# Conditions in all cases: 10 µM unless noted
# [1] = system: SK-MEL-2 melanoma
# [2] = system: EKVX NSCLC
# [3] = system: SN12C renal
# [4] = system: UO-31 renal
# [5] = system: TK-10 renal
# [6] = system: ACHN renal
# [7] = system: CAKI-1 renal
# [8] = system: CCRF-CEM leukemia
# [9] = system: MOLT-4 leukemia
# [10] = system: SR leukemia
# [11] = system: RPMI-8226 leukemia
# [12] = system: OVCAR-8 ovarian
# [13] = system: OVCAR-5 ovarian
# [14] = system: OVCAR-4 ovarian
# [15] = system: SK-OV-3 ovarian
# [16] = system: IGROV1 ovarian
# [17] = system: OVCAR-3 ovarian
# [18] = system: HS 578T breast
# [19] = system: NCI/ADR-RES ovarian
Compound,growth [1],growth [2],growth [3],growth [4],growth [5],growth [6],growth [7],growth [8],growth [9],growth [10],growth [11],growth [12],growth [13],growth [14],growth [15],growth [16],growth [17],growth [18],growth [19]
NCCNC(=O)c1cccc(COc2ccccc2NC(=O)c2cc(Cl)c(Cl)[nH]2)c1,106%,94.4%,100%,92.2%,94.2%,100%,81.9%,85.8%,89.5%,8.2% (active),101%,92.1%,96.8%,97.7%,111%,94.6%,109%,103%,101%
O=C(CCCCCCNC(=O)C(O)(O)C(F)(F)F)Nc1ccc(Cl)cc1,-13.7% (active),39.2%,29.8%,8.11% (active),3.6% (active),0.488% (active),3.96% (active),22.4%,15.8%,12.1%,20.1%,11.9%,9.85% (active),47.4%,-6.99% (active),27.8%,24.9%,33.2%,24.6%
CN(C)c1ccc(-c2cc(-c3c[nH]c4ccccc34)nc(N)c2C#N)cc1,-0.536% (active),61.8%,43.1%,44.6%,72.9%,47.1%,24.1%,30%,35.4%,9.16% (active),4.44% (active),25.6%,48.8%,69.5%,30.9%,42.2%,–,35.6%,14.9%
COc1ccc(-c2cc(-c3ccc(N4CCOCC4)cc3)n3c(n2)nc2ccccc23)cc1OC,97.8%,88.3%,78.6%,39.2%,98.8%,93.6%,50.6%,63.7%,51.4%,70.3%,57.5%,82.5%,108%,–,118%,95.1%,–,98.2%,87.9%
CN1CCN(c2ccc(Nc3nc(NCCCNS(=O)(=O)c4ccc(C(F)(F)F)cc4)c4sccc4n3)cc2)CC1,-91% (active),0.826% (active),-60.2% (active),-85% (active),-34.4% (active),-74.3% (active),-76.9% (active),6.25% (active),0.188% (active),7.01% (active),-9.61% (active),-72.2% (active),-3% (active),-35% (active),-37% (active),-6.63% (active),-74.1% (active),-35% (active),-2.63% (active)
Cc1ccc2c(n1)C(=O)C(Cl)=C(Nc1cccc(C)c1C)C2=O,-42% (active),31.2%,-73.4% (active),-22.8% (active),142%,-25.5% (active),56.5%,2.35% (active),-10.3% (active),6.7% (active),-12.7% (active),-3.5% (active),-29% (active),-97.6% (active),117%,-58.4% (active),-97.8% (active),-13% (active),-5.45% (active)
